Inconclusive results are not listed. Unmarked numbers belong to inactive results. Calls of active or inactive are those of the source. Calls follow the shape of the dose curve; as a rule, active = well fitted curve in the direction sought with a large enough effect; inconclusive = small, poorly fitted or top-dose-only effect, or another doubt; inactive = no such curve, though single readings can be large; an effect the other way counts as inactive or inconclusive.

Test [1] can be described thus: Quantitative High-Throughput drug screen in 47 multiple myeloma cell lines against the NCATS MIPE library collection: KMS26_JCRB cell viability assay (AID 1918975). Also: nearly all actives have a fitted effect of over 45% in size. Also: potency is read from the fitted curve at half-maximal effect.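 As to viability (% of DMSO): 100% = DMSO-treated wells and 0% = wells with media only.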 In outline: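 Inhibition of cell viability is measured here. Each line was plated at 500 cells per well, treated with MIPE 4.0 drugs, kept 48 hours at 37C, then assayed for ATP content by CellTiter-Glo luminescence.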

A short description of test [2]: Quantitative High-Throughput drug screen in 47 multiple myeloma cell lines against the NCATS MIPE library collection: NCIH929_DSMZ cell viability assay (AID 1918978). Also: nearly all actives have a fitted effect of over 35% in size. Also: potency is read from the fitted curve at half-maximal effect. In outline: (§1)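 ATP-based luminescence (CellTiter-Glo, 5 min RT incubation) quantified surviving cells following two days' treatment with MIPE 4.0 agents at 37 °C, 5% CO2.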
A short description of test [3]: Quantitative High-Throughput drug screen in 47 multiple myeloma cell lines against the NCATS MIPE library collection: OCIMY1_PLB cell viability assay (AID 1918979).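 Also: 100% = DMSO-only wells and 0% = cell-free media-only wells; nearly all actives have a fitted effect of over 35% in size.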 In outline:
as §1

A short description of test [4]: Quantitative High-Throughput drug screen in 47 multiple myeloma cell lines against the NCATS MIPE library collection: MM1S_ATCC cell viability assay (AID 1918980). Also: nearly all actives have a fitted effect of over 45% in size. Also: potency is read from the fitted curve at half-maximal effect.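 As to viability (% of control): 100% = wells with DMSO only and 0% = wells with media only.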 In outline:
as §1

Test [5] is described as follows: Quantitative High-Throughput drug screen in 47 multiple myeloma cell lines against the NCATS MIPE library collection: LP1_DSMZ cell viability assay (AID 1918982). Also: nearly all actives have a fitted effect of over 35% in size. Also: potency is read from the fitted curve at half-maximal effect. In outline:
as §1

Test [6] is described as follows: Quantitative High-Throughput drug screen in 47 multiple myeloma cell lines against the NCATS MIPE library collection: KMS28PE_JCRB cell viability assay (AID 1918983). Also: nearly all actives have a fitted effect of over 35% in size. Also: potency is read from the fitted curve at half-maximal effect. In outline: as §1
A short description of test [7]: Quantitative High-Throughput drug screen in 47 multiple myeloma cell lines against the NCATS MIPE library collection: SKMM1_PLB cell viability assay (AID 1919863). Also: nearly all actives have a fitted effect of over 35% in size. Also: potency is read from the fitted curve at half-maximal effect. The conditions noted are these: SKMM1 myeloma viability, CellTiter-Glo ATP, 48 h; viability: stronger effect = lower value. Summed up: as §1
A general note: In ATP-based viability assays light output follows the ATP content of the culture.

The nature of test [8]: Quantitative High-Throughput drug screen in 47 multiple myeloma cell lines against the NCATS MIPE library collection: XG1_PLB cell viability assay (AID 1919866). Also: nearly all actives have a fitted effect of over 35% in size. Also: potency is read from the fitted curve at half-maximal effect. Summed up: as §1
Test [9] can be described thus: Quantitative High-Throughput drug screen in 47 multiple myeloma cell lines against the NCATS MIPE library collection: MOLP8_DSMZ cell viability assay (AID 1918977). Also: nearly all actives have a fitted effect of over 45% in size. Also: potency is read from the fitted curve at half-maximal effect.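 As to viability (% of control): 100% = DMSO-only wells and 0% = media-only wells without cells.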 In outline:
as §1

The nature of test [10]: Quantitative High-Throughput drug screen in 47 multiple myeloma cell lines against the NCATS MIPE library collection: MM1R_ATCC cell viability assay (AID 1918981). Also: nearly all actives have a fitted effect of over 35% in size. Also: potency is read from the fitted curve at half-maximal effect. In outline: as §1
The nature of test [11]: Quantitative High-Throughput drug screen in 47 multiple myeloma cell lines against the NCATS MIPE library collection: L363_DSMZ cell viability assay (AID 1918984). Also: potency is read from the fitted curve at half-maximal effect; nearly all actives have a fitted effect of over 40% in size. The conditions noted are these: L363 myeloma viability, CellTiter-Glo ATP luminescence, 48 h; viability (% of control): at 45.8 µM (top of the series). Summed up: as §1
Test [12] in a line: Quantitative High-Throughput drug screen in 47 multiple myeloma cell lines against the NCATS MIPE library collection: KMS34_JCRB cell viability assay (AID 1918985). Also: nearly all actives have a fitted effect of over 40% in size. Also: potency is read from the fitted curve at half-maximal effect. In outline: as §1
Test [13] is described as follows: Quantitative High-Throughput drug screen in 47 multiple myeloma cell lines against the NCATS MIPE library collection: OPM1_PLB cell viability assay (AID 1918989). Also: nearly all actives have a fitted effect of over 40% in size. Also: potency is read from the fitted curve at half-maximal effect.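 As to viability (% of control): 100% = DMSO-only wells and 0% = media-only wells.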 Summed up: as §1
A short description of test [14]: Quantitative High-Throughput drug screen in 47 multiple myeloma cell lines against the NCATS MIPE library collection: XG6_PLB cell viability assay (AID 1919865). Also: nearly all actives have a fitted effect of over 40% in size. Also: potency is read from the fitted curve at half-maximal effect.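 As to viability (% of control): 100% = DMSO-only wells and 0% = media-only wells.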 In outline:
as §1

Test [15] is described as follows: Quantitative High-Throughput drug screen in 47 multiple myeloma cell lines against the NCATS MIPE library collection: MMM1_PLB cell viability assay (AID 1918976). In outline: as §1
A short description of test [16]: Quantitative High-Throughput drug screen in 47 multiple myeloma cell lines against the NCATS MIPE library collection: OCIMY7_PLB cell viability assay (AID 1918987). Also: nearly all actives have a fitted effect of over 65% in size. Also: potency is read from the fitted curve at half-maximal effect. The conditions noted are these: OCI-MY7 myeloma viability, CellTiter-Glo ATP, 48 h; viability (% of DMSO): at 45.8 µM (top of the series). In outline:
as §1

The nature of test [17]: Quantitative High-Throughput drug screen in 47 multiple myeloma cell lines against the NCATS MIPE library collection: OCIMY5_PLB cell viability assay (AID 1918988). Also: potency is read from the fitted curve at half-maximal effect; nearly all actives have a fitted effect of over 65% in size. Summed up: as §1
Test [18] is described as follows: Quantitative High-Throughput drug screen in 47 multiple myeloma cell lines against the NCATS MIPE library collection: U266_ATCC cell viability assay (AID 1919864). Also: nearly all actives have a fitted effect of over 35% in size. Also: potency is read from the fitted curve at half-maximal effect. Summed up:
as §1

What is called viability is a read-out of living cells in per cent, often relative to untreated cells. Take `C[C@]12CCC3=C4CCC(=O)C=C4CC[C@@H]3[C@H]1CC[C@@]2(O)CC#N`: the Potency result in test [1], in test [2], in [3], in test [4], in [5] and in test [6] was “inactive” in each case. Further, the Potency entry in test [8] was “inactive”. Moreover, the viability in test [7] is 162%.

On to `OC1CCC(Nc2ncc3nc(Nc4c(F)cc(F)cc4F)n([C@@H]4CCOC4)c3n2)CC1` (some centres undefined), for which the Potency entry in test [1] and in [6] was “inactive” in each case. For the same compound, the Potency is 11.8 µM (active) in test [9]; 11.8 µM (active) in test [4]; 10.5 µM (active) in test [10]; 5.26 µM (active) in test [11]; 23.5 µM (active) in test [12]; 20.9 µM (active) in test [13]. Also, the Potency was 18.7 µM (active) in test [7], 9.35 µM (active) in test [14] and 13.2 µM (active) in test [8].

With `CN(C)CCOc1ccc(C(=C(CCCl)c2ccccc2)c2ccccc2)cc1`, the Potency in [15] was 23.5 µM (active); in test [9], 18.7 µM (active); in [4] it was 1.18 µM (active); in test [10], 23.5 µM (active); in [6], 26.4 µM (active); in test [16] it was 5.9 µM (active). Moreover, the Potency in test [17] is 26.4 µM (active); in test [13], 7.43 µM (active); in test [7], 23.5 µM (active); in [8], 2.96 µM (active). Moreover, the Potency result in test [3] is “inactive”.

Consider `CN[C@H]1[C@@H](O[C@@H]2[C@H](O[C@@H]3[C@@H](O)[C@@H](O)[C@@H](N=C(N)N)[C@@H](O)[C@@H]3N=C(N)N)O[C@H](C)[C@@]2(O)C=O)O[C@@H](CO)[C@@H](O)[C@H]1O`, for which the Potency entry in test [1], in [2], in test [4], in [10], in test [5] and in test [6] was “inactive” each time. Further, the Potency result in test [12], in [13], in [18], in test [14] and in [8] was “inactive” in each case. Also, the Potency in [11] is 0.0053 µM (active); in [7] it was 0.946 µM (active).

`CC1CNc2c(cccc2S(=O)(=O)N[C@@H](CCCN=C(N)N)C(=O)N2CC[C@@H](C)C[C@@H]2C(=O)O)C1` (some centres undefined): the Potency entry in [1], in test [3], in test [5], in test [12], in test [16] and in test [18] was “inactive” in each case. Further, in test [8], the Potency entry was “inactive”. For the same compound, the Potency in test [4] is 7.43 µM (active); in test [14], 5.9 µM (active).

For `C[C@@H](O)[C@H]1C(=O)N2C(C(=O)OCOC(=O)C(C)(C)C)=C(SC3CN(C4=NCCS4)C3)[C@H](C)[C@H]12`, the Potency entry in test [1], in [9], in [2], in [6] and in test [13] was “inactive” each time. Moreover, the Potency in test [10] was 16.6 µM (active). For the same compound, the viability in [7] is 111%.

Turning to `C[C@@H](O[C@H]1OCCN(Cc2n[nH]c(=O)[nH]2)[C@@H]1c1ccc(F)cc1)c1cc(C(F)(F)F)cc(C(F)(F)F)c1`, the Potency in [1] was 18.7 µM (active); in test [5], 23.5 µM (active); in [11], 4.69 µM (active); in test [12], 20.9 µM (active); in test [17], 23.5 µM (active); in test [13], 23.5 µM (active). For the same compound, the Potency was 23.5 µM (active) in test [7] and 16.6 µM (active) in test [14].

On to `C[C@]12C=CC(=O)C=C1CC[C@@H]1[C@@H]2[C@@H](O)C[C@@]2(C)[C@@H]1CC[C@]2(O)C(=O)CO`, for which the Potency in [15] was 0.166 µM (active); in test [9], 0.0743 µM (active); in [2] it was 2.35 µM (active); in test [4], 5.26 µM (active); in test [10], 6.62 µM (active); in test [5] it was 0.0469 µM (active). For the same compound, the Potency in test [12] was 0.187 µM (active); in [7], 1.48 µM (active). Further, the Potency entry in test [3], in test [6], in test [14] and in [8] was “inactive” throughout.

On to `CC(=O)OCC(=O)[C@@]1(O)CC[C@H]2[C@@H]3CCC4=CC(=O)C=C[C@]4(C)[C@@H]3[C@@H](O)C[C@@]21C`, for which the Potency was 2.64 µM (active) in test [15]; 2.35 µM (active) in test [9]; 0.187 µM (active) in test [2]; 0.118 µM (active) in [4]; 0.209 µM (active) in test [12]; 0.0074 µM (active) in test [7]. Also, the Potency result in [3], in test [6], in [13], in test [18] and in [8] was “inactive” throughout.

Take `CC(C)c1onc(-c2c(Cl)cccc2Cl)c1COc1ccc(C=Cc2cccc(C(=O)O)c2)c(Cl)c1`: the results for the Potency in test [15], in test [4] and in [10] were 20.9 µM (active), 18.7 µM (active) and 0.148 µM (active), respectively. Besides, the Potency entry in test [9], in [2], in [3], in test [5], in test [12] and in [13] was “inactive” each time. Moreover, the Potency entry in test [8] is “inactive”. Besides, the viability in [7] is 113%.

As for `O=C1Nc2ccc(I)cc2C1=Cc1cc(Br)c(O)c(Br)c1`, the Potency in test [1] was 16.6 µM (active); in test [17] it was 8.33 µM (active); in test [13], 10.5 µM (active); in test [7], 18.7 µM (active); in [8], 20.9 µM (active). The Potency entry in test [3], in test [10], in test [18] and in test [14] was “inactive” each time.

As for `C=C1c2cccc(O)c2C(O)=C2C(=O)[C@@]3(O)C(O)=C(C(N)=O)C(=O)[C@@H](N(C)C)[C@@H]3[C@@H](O)[C@H]12`, the Potency in [1] is 4.69 µM (active); in [10], 20.9 µM (active); in test [5], 23.5 µM (active); in test [16], 9.35 µM (active); in [17] it was 18.7 µM (active); in test [13] it was 23.5 µM (active). In addition, the Potency entry in [2] and in test [3] was “inactive” in each case.

Consider `CN(C)c1nc(Cc2ccc(NC(=O)c3ccc(C(F)(F)F)cc3)cc2)nc(N(C)C)c1CC(=O)O`, for which the Potency result in test [1], in [2], in test [3], in [16], in test [13] and in test [18] was “inactive” throughout. In test [8], the Potency entry was “inactive”. The Potency in [4] is 2.96 µM (active); in [10] it was 9.35 µM (active); in test [6], 5.26 µM (active). Also, the viability in test [7] was 127%.

Turning to `CN(C)c1ccccc1CN1CCCN(Cc2ccccc2N(C)C)C1c1ccncc1`, the Potency in test [15] is 16.6 µM (active); in [9], 18.7 µM (active); in [2] it was 14.8 µM (active); in test [10] it was 18.7 µM (active); in test [6], 23.5 µM (active); in test [17], 20.9 µM (active). The Potency is 20.9 µM (active) in [13], 20.9 µM (active) in test [7], 14.8 µM (active) in test [18] and 16.6 µM (active) in [14].

Source of the values: PubChem BioAssay (NCATS).
